In PubChem BioAssay AID1508600 (Functional Genomics Laboratory (NCATS/FGL), 2020):
Among all 53,000 sequences or so, about 3,700 (7%) were called active.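 How the source made its calls: active means gene knockdowns whose robust z-score for IL-1 alpha signal is at least 2 or at most -2, so actives lie on both sides; inactive means the rest.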 Many of the other results were omitted from the sample, so actives are more common in it than they were.

test: Components of the Cytosolic LPS Sensing Pathway: Gene Identification via Genome-wide siRNA Screen; settings: RAW264.7 macrophages, IL-1a HTRF, actives lie on both sides, screened at 100 nM (by protocol), cells primed 5 h with Pam3CSK4 first;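 further: robust z of the log signal after scaling to non-targeting control siRNA wells of the plate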
Procedure, shortened: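 IL-1a HTRF of supernatants after 24 hour LipidA transfection of Pam3CSK4-primed (5 hours) RAW264.7 cells, 48h post-siRNA transfection (100 nM). Scores: percent of plate negative-control median, then log-based robust z-score.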

z-score, active:
GGGUUUCAUUAAAUUUCCUTT against Cyp2g1 -2.06
GGAUCAAUGUGGUACCUAUTT against Sf3a1 -2.79
GGACGGUGACCUGUAUGAUTT against Cpxm1 -2.4
CCCAAUCGGUUAAUUGUUGTT against Vcp -2.37
GGAAUCUUUAGACCAUCUCTT against Myh1 5.3
GGAUUGCUUCACCACAUGUTT against Fes 2.44
CCAAUGAUGGAGCUGAAGCTT against Ranbp1 -2.72
CCGAUGACGAACAGUUUGATT against Eif4ebp3 2.08
GGAGGACCAUUGUAAGUAGTT against 9930022D16Rik 2.17
GGAAGAGGUUAGCAAGCAUTT against Iws1 2.27
GCAGAACACCGCUGGAAGUTT against Pard3 3.14
GGACAAAUGAACAUGCUGATT against Edn2 -2.26
GGAUUUUCCAGGCAUGAGGTT against Ehd3 -2.24
UCCACUUCACUAAUCCUGUTT against Vmn2r43 -2.52
GGACAGUAUGAAUUUGAAUTT against Lcp1 2.44
GCAGCAGUAAUGAUGGAUCTT against Ncoa3 2.47
GCUGGCCAAACUUGACAGUTT against Wwc1 2.05
CCUCCACUAUACGGUAAGUTT against Pla2g2c -3.37
CCGCUAUAUCACGGAGCAGTT against En1 2.45
GGAACUGAUAAACUACUCUTT against Olfr1126 -2.08
GCAUAGUUGGAACCGUAUUTT against Tdpoz3 2.25
GCUAACUGCCUUGGGAAGATT against Lyl1 2.57

z-score, inactive:
GCUUUCUUAGCAUUAAAUCTT against Zkscan3 -0.274
CCUUCUCAUAGUGAAAGUATT against Zkscan5 1.05
GCCAAGACAUCAGAAGGAUTT against Nrxn1 0.202
GGUCAAUAUUGGCUUAUGUTT against Tmem42 -1.43
GCCAUGAUACCUUGUUAUUTT against Plppr5 1.08
GCCAACCAUCAGUUUAUACTT against Mboat1 -0.31
GGUCUUCUUUGAUGUGAGGTT against Ppic -0.832
GCAUGUUUACGUUCCUGACTT against Slc2a12 -0.0386
GCAAUUGAGAUCUAUACAGTT against Napa -0.0109
CCAUGCAGCAAAUCGAGUUTT against Klk1b5 0.912
CGAGGAUUUCUGUUACUUATT against Lyst 1.19
GGAGAAAAUCAAACCAGAUTT against Ddx19b 0.823
GGCCUCCAAAUGAACAGCATT against Trmt61a -0.365
GCAGGAUGUGACAGAUACATT against Pdcd2 0.185
GGUGUUCAACUCCACUAUGTT against Nhlrc1 0.511
GCCUGAAUCCGCCACAUUGTT against Cx3cl1 1.6
GUUACCUCAGUGUUAUACUTT against Olfr45 1.7
GCUACGCAUUGAGGAGCUATT against Pkn1 0.168
GCAUACGAUGGGAAUUGUATT against Wdr5b -1.6
CAUUGGUAUUGCCAAGGCATT against Olfr1330 0.373
GGAUACCCUGGAGUUUAUATT against Prss42 0.941
GGUGAAUGAGGACUCUGGGTT against Dcps -1.07
GGACUAGAAUAUCACAACGTT against Iqub 0.905
CCUACACCUAGAAAUCUAGTT against Gpr3 1.52
UCGGCCAUGUAGUAUGGGATT against Xlr3a 0.42
GGUGUUACCCUCCUUAGAGTT against Tmem230 -1.03
GGAGCAUUGCCUUUUAAAGTT against Psph -0.474
CGAUAAAAGAGAGAUGAUUTT against Rap1gds1 0.699
GGAAUGCUAUCAGAGAAGATT against Zmym5 -0.0365
GGUGUUCCUGGUGAAGCAATT against Camk1g 0.875
GGUACUGAUUACUCUGUAUTT against Mrps17 -0.388
GCAGGUUUGAUAUAAAAUCTT against Uba2 0.162
CCUUUGCCUAUGUUUACCATT against Ropn1l 0.851
GGCCCUAGAAAUAAUCUGCTT against Anks4b 0.0338
GGAAACGAGUUGGAGACAATT against Gtpbp1 -1.03
GCUCUCUCUCAUUGAUCUCTT against Olfr697 -1.63
GGUAUUUGGAGUACCCUUUTT against Arhgap11a 0.196
GGUUUUGAGAUUGAAAGAATT against Myof -0.344
GGAAGAUCUCUUGUCUGCUTT against Mtcp1 -0.269
GAUUGGCUUCAAUCUAGUCTT against Olfr713 0.701
AGACUCGUACACGCAGGAATT against Ggn 0.882
CCAUGUACCAGAUUAAGUATT against Krt8 1.16
GCUACCUGCGACAAGAAAUTT against Defb23 -0.79
GGUAUUGUGGCCAGUAUUUTT against Ptdss2 0.185
GGCCAGAAGAACUAACAGUTT against Cept1 -0.11
GGCGAUGGAAAGACUGCACTT against Hus1b 0.311
GGAUCUACAUUGCUAAAGUTT against Dbil5 0.0731
GGAUAACACCACCAACUAUTT against Akap8l 0.456
CGACUGGGUCUUAUGUUUATT against Tas2r121 -0.105
GGCUCAAGUAUGAGAAUGATT against Krt15 -0.859
CCGAAAUCCUACAUAUAUGTT against B430209F14Rik -0.306
GGUUCAUGAAUGACAAACUTT against Sult4a1 0.383
GGGAAGAUUUUUCUGAUCUTT against Kcnk13 -1.52
GGGACCUUUUCAGGACCUUTT against Ucp2 -0.954
GCCGGAAACUCAAGAUAGCTT against F830208F22Rik -0.74
GGAGAGAACUGAUGAAUCCTT against Sdhaf2 -0.26
GGCUUCCAUUACCAUGAUGTT against Olfr381 -0.318
CGAUAAACUGGAUACCACUTT against Sntn 0.437
GGGUACAACUCUUUGAAGATT against Mnat1 0.535
AUAACCUAACUCACAACAATT against Olfr304 -1.06
GCAGUUGAGACAAUAUGUCTT against Trim31 -1.8
GGACGAAAAGAAGUGUUUCTT against Lamb2 -0.103
GCUUCGAGAACUUUCUCCCTT against Nrtn 0.818
GGCAUUUCUUUCACUAGCUTT against Olfr618 0.833
GGCUCACGCUCGUUACCUATT against Nwd1 -1.86
CCCAAGAAACUUCGCUUCCTT against Ehmt1 -0.551
GGACAAGAGGAGCUUUUGCTT against Id3 -0.446
GGCGAUUUACAACUUUGGATT against H2aw 0.0941
GGUUAGCUUCUUAAAACCATT against Adcy10 -0.605
CGAUCACCAUGAUGAAUUCTT against Bex3 -0.128
GCAAUGCGACGUGCUCUAUTT against Trim67 0.136
GGCAGCUGUUAUGCUUUUCTT against Cd302 0.822
CCUGACAGCACUUUGUGGATT against Arhgef4 0.481
CCUUUCCAAACACCUAUAATT against Sox6 -1.2
UUUAAGGAUCUCGUGCGAATT against Olfr809 -0.12
CCCUUGUCCAGUGUGAGUUTT against Tmem184b 1.07
GCUAUUAAAAUAUGGGAAGTT against Olfr1314 1.28
CGCUGUUUGUUCAAGAGGATT against Thbs1 1.05
GGAAAUGUGGAAUACACCGTT against Prl7a2 1.39
GGUGAUGAUGUCCAGAAGUTT against Kdm4d -0.913
CCGUGUCAUUUGGAGAGCUTT against Ndufaf5 -0.248
GCUAACAACGUGUGCUUCUTT against Fam20a -0.174
CCUUGAUGCUCGUAGGAAGTT against Efr3a -1.11
GGUGUUGUGGAAUAUUUAATT against Cnot6l 1.23
GGUAGAGAGCUCAACAGGGTT against Klrb1c 0.287
GGAUGAGAGUAAGAUCUCGTT against Vipr2 -0.296
